High-throughput results from PubChem.
FLuc modulator: counter-screen for miR-21 project: firefly luciferase inhibitors or activators; P08659; purified FLuc, Km substrates, luminescence inhibition; Potency, µM (top dose mostly 57.5 µM), without a hit: at the highest dose activity change, negative = inhibition, hits mostly inhibitors; 360,000 tested, 6.9% active; AID 588342;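 further: plate controls were vehicle for no effect and reference inhibitor for full effect; nearly all actives have a fitted effect of over 55% in size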
Target sequence (P08659 whole entry, looked up): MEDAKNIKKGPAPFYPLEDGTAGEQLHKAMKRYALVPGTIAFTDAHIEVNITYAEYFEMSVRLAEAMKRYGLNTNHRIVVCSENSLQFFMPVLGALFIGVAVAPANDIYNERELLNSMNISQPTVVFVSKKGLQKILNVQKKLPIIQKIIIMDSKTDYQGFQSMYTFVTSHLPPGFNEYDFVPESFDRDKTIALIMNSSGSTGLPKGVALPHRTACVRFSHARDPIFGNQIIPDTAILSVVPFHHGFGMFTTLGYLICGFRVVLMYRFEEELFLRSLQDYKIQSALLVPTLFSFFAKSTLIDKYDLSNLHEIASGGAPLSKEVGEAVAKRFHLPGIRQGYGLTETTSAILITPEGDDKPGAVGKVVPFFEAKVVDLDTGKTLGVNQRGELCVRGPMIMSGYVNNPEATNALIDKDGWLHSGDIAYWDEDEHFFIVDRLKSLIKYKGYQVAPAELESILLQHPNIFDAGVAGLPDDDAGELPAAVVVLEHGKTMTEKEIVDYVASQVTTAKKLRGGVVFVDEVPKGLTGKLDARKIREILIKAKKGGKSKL
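Purified P. pyralis luciferase, 10 nM final, with Km-level 10 uM D-luciferin and 10 uM ATP in 50 mM Tris acetate pH 7.5, 10 mM Mg acetate, 0.01% Tween-20, 0.05% BSA; 6-point qHTS titration about 60 µM downward; luminescence read.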
Rab9 prom act: Rab9 promoter activation | Huh7 Rab9 promoter-luciferase reporter, luminescence, 24 h | Potency, µM (series often up to 9.22 µM), for the others: at the top dose activation, negative = inhibition, most hits filed as activators | 320,000 tested, 2.8% active; further: % of control where 0% means no effect; nearly all actives have a fitted effect of over 60% in size
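Using Huh7 cells stably transfected with Rab9 promoter–luciferase, compounds were incubated 24 h at 37 °C, 5% CO2; luciferase luminescence was read 10 min after reagent addition.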
NPC1 prom act: activates the NPC1 promoter. AID 485313. Huh7 NPC1 promoter luciferase reporter, 24 h. 320,000 tested, 2.4% active. Potency, µM (titrated, usually from 9.22 µM), for inactives: at the top dose activation, actives largely listed as activators; further: % of control where 0% means no effect; nearly all actives have a fitted effect of over 60% in size
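NPC1 promoter–luciferase Huh7 cells; 24 h compound; luminescence.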
SMN2 splice up: SMN2 splice variant enhancement; Potency, µM (highest dose often 46.1 µM), without a hit: at the top dose activity change, positive = activation, usual class: activators; AID 1458; HEK293 SMN2-luciferase splicing reporter, luminescence, 30-36 h; 210,000 tested, 2.8% active; further: % of control where 0% means no effect; nearly all actives have a fitted effect of over 55% in size
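HEK293 cells carry an SMN2 minigene-luciferase reporter in which exon 7 inclusion puts luciferase in frame. Cells were seeded at 2000 cells/well, attached for 10-12 hours, then exposed to compounds for 30-36 hours at 37C before ONE-Glo luminescence.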
Luc counter: Kinase-Glo luciferase inhibition (counter-screen). Q27757. Kinase-Glo luciferase, ATP luminescence, 8 min. Potency, µM (top dose mostly 38.3 µM), without a hit: top-dose activity change, negative = inhibition, actives largely listed as inhibitors. 200,000 tested, 0.28% active; further: on the % scale 0 is the no-effect control and ±100 the full control effect; nearly all actives have a fitted effect of over 60% in size
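Inhibition of Kinase-Glo luciferase light generation was assessed at 10 uM ATP in pH 7.2 imidazole buffer, with luminescence measured after eight minutes at ambient temperature.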
ELG1 genotox: induces genotoxicity in HEK293T cells with luciferase-tagged ELG1; HEK293T ELG1-luciferase reporter, luminescence, 16 h; Potency, µM (titrated, usually from 46 µM), inactives show top-dose activity change, positive = activation, most hits filed as activators; 330,000 tested, 1.3% active; further: % of control where 0% means no effect; nearly all actives have a fitted effect of over 60% in size
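HEK293T cells expressing luciferase-tagged ELG1 were exposed to compound or DMSO vehicle for 16 hr at 37 °C and 5% CO2. Luciferase activity was then measured with ONE-Glo after 30 min at room temperature.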
An asterisk follows results filed as active; [ ] = remark or other dose. This is a sample that favours compounds with a hit; in the whole collection about 7.3% have one here. The call rests on the fitted dose curve; in most records, active means well fitted curve in the direction sought with a large enough effect; inconclusive means small, poorly fitted or top-dose-only effect, or another doubt; inactive means no such curve, though single readings can be large; an effect the other way counts as inactive or inconclusive. Potency means the concentration at half of the fitted maximal effect.

Screening CC(=O)c1ccc(NC(=O)CSc2nccn2Cc2ccco2)cc1 returned FLuc modulator 16.9µM*.
Screening O=C(CSc1ccccn1)Nc1ccc2c(c1)oc1ccccc12 returned FLuc modulator 13.5µM*, Rab9 prom act 29.2%, NPC1 prom act 24.0%, SMN2 splice up 17.8µM*, Luc counter 0.8% and ELG1 genotox 15.3%.
`C(=N\Nc1nncc2ccccc12)/c1ccccn1` gave FLuc modulator 1.69µM*, Rab9 prom act inconclusive, NPC1 prom act inconclusive and ELG1 genotox 0.366µM*.
For O=C(N/N=C/c1ccc2nccnc2c1)c1ccccc1O the results were FLuc modulator 0.269µM*, Rab9 prom act inconclusive, NPC1 prom act inconclusive and ELG1 genotox 2.8%.
For COc1ccc(CCNC(=O)C2CC(c3ccccc3[N+](=O)[O-])=NO2)cc1 (centres undefined) the results were FLuc modulator 19µM*, Rab9 prom act inconclusive, NPC1 prom act inconclusive, SMN2 splice up 26.7%, Luc counter 1.0% and ELG1 genotox 20.9%.
Screening Cc1c(CCNC(=O)Cc2ccccc2)sc2nc(-c3ccc(F)cc3)nn12 returned FLuc modulator -14.2%.
`Nc1nc(SCc2ccccc2[N+](=O)[O-])c2[nH]cnc2n1` gave SMN2 splice up -10.2%[9.22 µM] and Luc counter 0.1%[7.66 µM].
CCOc1ccccc1CNC(=O)c1ccc(CS(=O)Cc2cccc(Cl)c2)o1 (centres undefined) was read as FLuc modulator -0.4%.
`NC(=O)[C@@H]1CCCN1Cc1ccc2c(c1)OCO2` gave SMN2 splice up -5.4%[9.22 µM] and Luc counter -10.2%[7.66 µM].
CCOC(=O)C1CCCN(C(=O)CNC(=O)c2nn(-c3ccc(OC)c(Cl)c3)c(=O)c3ccccc23)C1 (centres undefined) was read as FLuc modulator 6.75µM*, Rab9 prom act 0.5%, NPC1 prom act -1.0% and ELG1 genotox -11.7%.
Screening c1ccc(CSc2ccc(-c3ccccn3)nn2)nc1 returned FLuc modulator inconclusive, Rab9 prom act 2.51µM*, NPC1 prom act 2.82µM*, SMN2 splice up 11.2µM*, Luc counter -8.9% and ELG1 genotox inconclusive.
For Clc1ccc(/C=C/c2ncc3ccccn23)cc1 the results were FLuc modulator 6.75µM*, Rab9 prom act 1µM*, NPC1 prom act 1.58µM*, Luc counter -0.4% and ELG1 genotox inconclusive.
For COC(=O)c1noc(-c2ccc(C)cc2)n1 the results were FLuc modulator 10.7µM*, Rab9 prom act -4.9%, NPC1 prom act -0.6%, SMN2 splice up 13.9%, Luc counter -4.5% and ELG1 genotox 1.8%.
`CCCCNC(=O)Cn1c(=O)cc(C)c2c(C)nn(-c3cccc(Cl)c3C)c21` gave FLuc modulator -5.7%.
Screening c1ccc2sc(N3CCN(Cc4ccc5c(c4)OCO5)CC3)nc2c1 returned SMN2 splice up -2.8% and Luc counter 1.3%.
CC(=O)Nc1cccc(NC(=O)CCCC(=O)O)c1 was read as FLuc modulator 3.4%, Rab9 prom act 4.3%, NPC1 prom act 0.9%, SMN2 splice up -12.9%, Luc counter -0.8% and ELG1 genotox 9.8%.
For Fc1cccc(Cn2ccc(-c3ccc4c(c3)OCO4)n2)c1 the results were FLuc modulator 21.3µM*, Rab9 prom act 26.2%, NPC1 prom act 27.9%, SMN2 splice up inconclusive, Luc counter 0.5% and ELG1 genotox 14.8%.
`O=C(N/N=C/c1cccc(C(F)(F)F)c1)c1ccccc1O` gave FLuc modulator 6.75µM*, Rab9 prom act 15.3%, NPC1 prom act 18.2%, SMN2 splice up -8.9%, Luc counter -2.4% and ELG1 genotox 3.4%.
